In test [1] the target is Cytochrome P450 2D6 (Homo sapiens) (UniProt P10635). The test can be described thus: Cytochrome P450 family 2 subfamily D member 6 (CYP2D6) small molecule antagonists: luciferase biochemical (cell-free) qHTS assay (AID 1645840; active = well fitted curve in the direction sought with a large enough effect in the repeat runs; an effect the other way counts as inactive or inconclusive; note: potency is the fitted concentration of half-maximal effect; nearly all actives have a fitted effect of over 55% in size). To be noted: P450-Glo CYP2D6 enzyme, luciferin luminescence, 1 h; series mostly up to 57.4 µM. A digest of the protocol:
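P450-Glo luminescent screen: recombinant CYP2D6 enzyme–proluciferin substrate mix preincubated with compound 10 min at room temperature, then NADPH regeneration added for 1 h at room temperature. Detection reagent added for 20 min; luciferin light read as relative luminescence units.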

The target of test [2] is Cytochrome P450 2C9 (Homo sapiens) (UniProt P11712). The test can be described thus: Cytochrome P450 family 2 subfamily C member 9 (CYP2C9) small molecule antagonists: luciferase biochemical (cell-free) qHTS assay (AID 1645842; active = well fitted curve in the direction sought with a large enough effect in the repeat runs; an effect the other way counts as inactive or inconclusive; note: potency is the fitted concentration of half-maximal effect; nearly all actives have a fitted effect of over 55% in size). To be noted: P450-Glo CYP2C9 enzyme assay, luciferin luminescence; series mostly up to 57.4 µM. The gist of the method: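 Luminescence, after 20 min with luciferin detection reagent, reflected CYP2C9 turnover during a 1 h NADPH-driven reaction at 37C. Enzyme-substrate mix contained 0.4% bovine serum albumin and was preincubated with compound 10 min at room temperature.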

The nature of test [3]: qHTS for Inhibitors of the vitamin D receptor (VDR): Hit Validation using a Texas Red Assay (AID 602201; active = well fitted curve in the direction sought with a large enough effect; an effect the other way counts as inactive or inconclusive; note: potency is the fitted concentration of half-maximal effect). To be noted: VDR coregulator binding, Texas Red fluorescence polarization; agonist-bound VDR ligand-binding domain. A digest of the protocol: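 Fluorescence polarization (Ex 595/Em 615 nm) of Texas Red (7 nM) with 1.5 uM VDR-LBD and LG19078 (final concentrations). Compounds were incubated for 2 hours at room temperature.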

The nature of test [4]: qHTS for Inhibitors of the vitamin D receptor (VDR): Hit Validation using a Cytotoxicity Assay (AID 602204; active = well fitted curve in the direction sought with a large enough effect; an effect the other way counts as inactive or inconclusive;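 note: plate controls were DMSO for no effect and high-concentration cycloheximide for full effect; nearly all actives have a fitted effect of over 75% in size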). To be noted: cytotoxicity counter-screen, cell viability; series mostly up to 48.3 µM. The source says: The vitamin D receptor (VDR) is a ligand-activated transcription factor and is partially responsible for the regulation of the endocrine system. This includes the transcriptional regulation of genes involved in the production of the parathyroid hormone (PTH) and the regulation of the blood calcium level. High levels of PHT can cause hypercalcemia in the case of primary and tertiary hyperparathyroidism. The VDR-mediated gene regulation, activated by its ligand 1,25-dihydroxyvitamin D3 (1,25-(OH)2D3), is governed by the recruitment of coactivators. Our hypothesis is that small molecules, with the ability to inhibit the interaction between VDR and certain coactivators, are able to selectively modulate VDR-mediated transcription. Our long term objective is the application these VDR-coactivator inhibitors to study the role of VDR-coactivator binding for specific VDR regulated genes. […]
In a collaboration between the University of Wisconsin, Milwaukee and the NIH Chemical Genomics Center (NCGC) a HTS-compatible enzymatic assay was developed. The assay uses fluorescence polarization as its read-out to measure the inhibition between VDR and coregulator peptide SRC2-3 exerted by small molecules. […] This assay quantifies the amount of ATP generated by living cells and compounds that are active in this assay are undesirable for the project due to cytotoxicity. […]
Step 8: Read luminescence

Test [5] is described as follows: qHTS profiling of the MIPE4 collection as inhibitors of Plasmodium falciparum (3D7) proliferation (AID 743344).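 Note: scaled between DMSO vehicle wells and 0.29 µM artemisinin as full inhibition.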 To be noted: P. falciparum 3D7 in erythrocytes, SYBR Green DNA fluorescence, 72 h; at 5.51 µM (top of the series) unless noted. A digest of the protocol:
(§1)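 Erythrocytes infected with P. falciparum (0.3% parasitemia, 2.5% hematocrit) incubated with compounds 72 h at 37 C, 5% CO2. Lysis with saponin/Triton buffer containing SYBR Green I, overnight at room temperature in the dark; DNA fluorescence (485/535 nm) normalised to 0.29 uM artemisinin and DMSO.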

Test [6] can be described thus: qHTS profiling of the MIPE4 collection as inhibitors of Plasmodium falciparum (DD2) proliferation (AID 743345). To be noted: P. falciparum Dd2 in erythrocytes, SYBR Green DNA, 72 h; at 5.51 µM (top of the series) unless noted. A digest of the protocol:
as §1

A short description of test [7]: qHTS profiling of the MIPE4 collection as inhibitors of Plasmodium falciparum (DD2) proliferation (Rep 2) (AID 743346). To be noted: P. falciparum Dd2 in erythrocytes, SYBR Green DNA, 72 h; at 5.51 µM (top of the series) unless noted. The gist of the method:
as §1

The nature of test [8]: qHTS profiling of the MIPE4 collection as inhibitors of Plasmodium falciparum (HB3) proliferation (AID 743347).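 Note: plate controls were DMSO vehicle wells for no effect and artemisinin wells for full effect.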 To be noted: P. falciparum HB3 in erythrocytes, SYBR Green DNA, 72 h; at 5.51 µM (top of the series) unless noted. The gist of the method: as §1

This is an account of results in PubChem BioAssay (NCATS).

Inconclusive results are not listed. This is one part of the list. Calls of active or inactive are those of the source. Unless noted, the rule behind the calls is not given here.

Chain of Cytochrome P450 2D6 (Homo sapiens) (P10635 whole entry, looked up): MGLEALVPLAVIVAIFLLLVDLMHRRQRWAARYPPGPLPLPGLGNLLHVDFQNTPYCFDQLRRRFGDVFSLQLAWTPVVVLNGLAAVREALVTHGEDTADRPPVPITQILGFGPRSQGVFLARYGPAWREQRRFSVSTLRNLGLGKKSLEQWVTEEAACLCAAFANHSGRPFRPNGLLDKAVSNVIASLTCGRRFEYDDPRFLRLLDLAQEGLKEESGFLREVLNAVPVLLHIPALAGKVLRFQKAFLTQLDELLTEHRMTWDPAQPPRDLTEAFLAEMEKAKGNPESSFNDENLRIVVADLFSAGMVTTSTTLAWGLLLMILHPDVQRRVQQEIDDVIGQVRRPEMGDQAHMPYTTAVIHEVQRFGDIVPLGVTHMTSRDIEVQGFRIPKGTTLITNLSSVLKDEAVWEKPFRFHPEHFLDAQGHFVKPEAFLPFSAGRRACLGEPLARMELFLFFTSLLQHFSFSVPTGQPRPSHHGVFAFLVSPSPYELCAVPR
Chain of Cytochrome P450 2C9 (Homo sapiens) (P11712 whole entry, looked up): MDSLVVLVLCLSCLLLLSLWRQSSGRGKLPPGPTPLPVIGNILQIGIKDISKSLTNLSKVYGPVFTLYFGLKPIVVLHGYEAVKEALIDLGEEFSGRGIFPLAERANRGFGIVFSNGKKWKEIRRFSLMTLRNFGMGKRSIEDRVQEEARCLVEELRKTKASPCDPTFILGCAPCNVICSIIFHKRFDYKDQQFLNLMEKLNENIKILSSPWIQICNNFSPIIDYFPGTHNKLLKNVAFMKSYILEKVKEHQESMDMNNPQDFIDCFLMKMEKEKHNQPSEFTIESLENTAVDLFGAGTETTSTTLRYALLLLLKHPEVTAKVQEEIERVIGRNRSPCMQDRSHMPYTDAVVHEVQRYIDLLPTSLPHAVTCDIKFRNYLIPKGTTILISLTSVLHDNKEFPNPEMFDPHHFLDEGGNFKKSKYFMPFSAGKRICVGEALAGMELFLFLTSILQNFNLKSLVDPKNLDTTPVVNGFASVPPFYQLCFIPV

With `Cc1ccc(Cn2c(C)c3cnn(CC(=O)NCc4ccccc4)c(=O)c3c2C)cc1`, the Potency in test [1] is 9.52 µM (active); in test [2], 12 µM (active).
On to `CCOc1ccc(NC(=O)c2c(NC(=O)Cc3ccccc3)sc3c2CCC(C)C3)cc1` (stereo not drawn), for which the Potency in test [3] was 3.55 µM (active).
`CCCCOc1ccc(CN2C(=O)C(=O)c3cc(Br)cc(C)c32)cc1OC`: in test [4], the result was inactive.
`CC1CC2C3CCC4=CC(=O)C=C[C@@]4(C)[C@]3(F)C(O)C[C@]2(C)[C@]1(O)C(=O)CO` (stereo partly drawn) showed a parasite growth, % of DMSO control in test [5] of 31.9% [at 28.5 µM]. The compound further had a parasite growth remaining, % of DMSO control (lower = more inhibition) in test [6] of 90.9% [at 28.5 µM]. This compound also had a parasite growth, % of control (lower = inhibition) in test [7] of 44.9% [at 28.5 µM]. Also, the growth, % of control in test [8] turned out to be 11.4% [at 28.5 µM].
